A selection: hits, their analogues and other compounds. The true share with any hit is near 4%.
BoNT A protease = BoNT A light chain protease inhibition. multiplex microsphere protease substrate cleavage, flow cytometry. inhibition, % at 10 µM. AID 588499. hit rate 0.17% among 360,000; also: plate controls were buffer without enzyme for full effect and enzyme alone for no effect
Bead autofluor = compound fluorescence in toxin protease inhibitor counterscreen | compound autofluorescence counterscreen, microsphere flow cytometry; stronger effect = higher value | fluorescence intensity (no concentration beside the values) | hit rate 3.1% among 360,000 | AID 624483; in the data active = fluorescence intensity above about 16000; inconclusive = no clear call, values can overlap the other calls
BoNT-F LC inh = inhibitors of Botulinum neurotoxin F light chain protease. inhibition, % at 10 µM. Multiplex microsphere protease cleavage assay, flow cytometry. AID 588497. hit rate 0.22% among 360,000; in the data active = inhibition above about 35%, passing the limit was not always enough; inconclusive = no clear call, values can overlap the other calls; also: plate controls were buffer without enzyme for full effect and enzyme alone for no effect
VHR inh abs = blocks human VHR1 dual specificity phosphatase; hit rate 0.52% among 290,000; recombinant VHR phosphatase, pNPP absorbance; inhibition, % at 13.3 µM; AID 1654; in the data active = inhibition above about 50%
Target sequence (P51452 whole entry, looked up): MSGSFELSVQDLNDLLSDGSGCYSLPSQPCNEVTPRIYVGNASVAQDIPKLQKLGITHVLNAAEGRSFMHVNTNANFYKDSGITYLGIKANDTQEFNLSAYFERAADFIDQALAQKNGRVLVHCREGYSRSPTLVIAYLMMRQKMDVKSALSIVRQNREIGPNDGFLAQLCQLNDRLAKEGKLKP
Anthrax LF inh2 = inhibitors of Bacillus anthracis lethal factor protease; P15917; inhibition, % at 10 µM; multiplex microsphere protease cleavage assay, LF; hit rate 0.12% among 360,000; also: plate controls were buffer without enzyme for full effect and enzyme alone for no effect
MazEF act = activators of E. coli MazEF toxin-antitoxin RNase; P0AE70; hit rate 0.32% among 350,000; FAM/BHQ RNA-DNA oligo cleavage fluorescence, 5 h; AID 504720; activation, % at 20 µM; in the data active = activation above about 50%
Target sequence (P0AE70 whole entry, looked up): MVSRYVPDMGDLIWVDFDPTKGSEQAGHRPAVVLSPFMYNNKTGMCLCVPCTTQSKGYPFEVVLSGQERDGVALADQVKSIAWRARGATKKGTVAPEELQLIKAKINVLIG
* = called active by the depositor; ? = inconclusive; . = not tested or not shown. Rule as the data show it, unless noted: active = inhibition above about 30%; inconclusive = no clear call, values can overlap the other calls; inactive = below that.

SMILES	BoNT A protease	Bead autofluor	BoNT-F LC inh	VHR inh abs	Anthrax LF inh2	MazEF act
CC(OC(=O)CNC(=O)c1ccccc1)C(=O)Nc1ccc(S(=O)(=O)N2CCOCC2)cc1 (stereo not drawn)	4	3689	22	.	0	2
Cc1nc(-c2ccc(Cl)cc2)sc1C1(C)CC(c2ccccc2Br)=NO1 (stereo not drawn)	0	4063	-9	.	-8	-3
CCCCc1nnc(NC(=O)CSc2nc(=O)cc(N)n2-c2cccc(C)c2)s1	0	16503*	0	-13	-1	2
Cc1ccc2[nH]c3c(=O)n(CCC4=CCCCC4)cnc3c2c1	.	.	.	20	.	-13
Cc1onc(-c2ccccc2Cl)c1C(=O)Nc1ccc(OCC(=O)N2CCOCC2)cc1	0	16183*	-2	5	-1	1
O=C(CCNC(=O)c1ccc(Br)cc1)Nc1nccs1	-1	4258	-3	33	-7	4
COc1ccc(NC(=O)CCC(=O)OCc2ccc(C(=O)Oc3ccc(Cl)cc3)cc2)cc1	0	19988*	-1	5	-2	-14
CSc1ccccc1NC(=O)COc1nsnc1N1CCOCC1	-1	4615	15	2	4	6
CCC(C)NC(=O)c1cnn2c1NC(c1ccc3c(c1)OCO3)CC2C(F)(F)F (stereo not drawn)	1	19687*	1	-6	-1	4
COc1ccc(/C=C2\SC(=S)N(CCCCCC(=O)Nc3cc(C)on3)C2=O)cc1OC	3	5634	1	4	6	8
CC(=O)c1sc2nc(-c3ccc(C)cc3)c3c(c2c1N)CCCC3	7	10686	7	4	-2	6
CCOC(=O)C1=C(C)OC(N)=C(C#N)C1c1cc(Cl)c(OCC(N)=O)c(OC)c1 (stereo not drawn)	0	4306	-12	18	2	4
NS(=O)(=O)c1ccc(NC(=O)c2ccc(S(=O)(=O)N3CCc4ccccc43)cc2)cc1	0	2543	2	18	0	12
CC1CCCC(C)N1CCNC(=O)Nc1ccc(Cl)cc1 (stereo not drawn)	3	22625*	3	18	-7	5
Cn1c(SCC(=O)NCc2ccc3c(c2)OCO3)nnc1-c1c[nH]c2ccccc12	?	16863*	-5	-11	-2	3
CC(C)N1CCc2c(sc(N)c2C#N)C1	25	19341*	4	13	24	14
O=C1N=C(N2CCOCC2)SC1=C1CCCCC1	1	20921*	4	10	-1	-2
Cc1cc(C)c(C)c(S(=O)(=O)N2CCN(C(=O)c3cc(=O)[nH]c4ccccc34)CC2)c1C	8	20107*	11	22	-9	-12
O=C1N(Cc2cccc(Cl)c2)C[C@@H]2C[C@@H](c3cccc4cccnc34)N3CCC[C@@]123	2	24208*	1	35	-10	-3
CCN(CCCNC(=O)c1c(C)cc(=O)oc1C)c1cccc(C)c1	1	22991*	2	13	-7	-2
Cc1onc(C(=O)NC(C)c2ccccc2)c1[N+](=O)[O-] (stereo not drawn)	0	2503	-8	-11	-2	-2
CN(C(=O)CSc1nnc(-c2ccco2)n1Cc1ccccc1)C1CCS(=O)(=O)C1 (stereo not drawn)	0	3005	3	.	-4	5
O=C(O)CC1S/C(=N/N=C/c2ccc(Br)cc2)N(c2ccccc2)C1=O (stereo not drawn)	1	4337	-8	3	3	9
Cc1csc(SCC(=O)NC(=O)c2ccccc2)n1	.	.	.	.	.	-2
CC1Cc2ccccc2N1C(=O)Cc1cccs1 (stereo not drawn)	-7	17722*	-8	-15	-3	-7
SMILES	BoNT A protease	Bead autofluor	BoNT-F LC inh	VHR inh abs	Anthrax LF inh2	MazEF act
CSc1nc2nc(-c3cccs3)cc(C(F)(F)F)c2c(=O)[nH]1	1	5683	4	-3	1	6
O=C(Oc1ccc(-c2cn3c(n2)SCC3)cc1)c1ccccc1	5	20792*	4	0	-6	6
CCOc1ccc(C(CC(=O)O)NC(=O)c2cccs2)cc1 (stereo not drawn)	-3	2520	-25	6	-4	1
Cc1cccc(NC(=O)c2cc3n(n2)C(C(F)(F)F)CC(c2ccc4c(c2)OCO4)N3)c1 (stereo not drawn)	3	22193*	1	-2	1	-2
CCS(=O)(=O)c1ccc(O)c(NC(=O)NC2CCCCC2)c1	0	4535	-5	-3	6	-2
Cc1ccc(S(=O)(=O)NC(=O)c2cc(C)n(CCCN3CCOCC3)c2C)cc1	0	2940	-8	-16	-7	0
CN(Cc1cnccn1)Cc1nc(Cc2ccccc2F)no1	0	3961	-6	5	-6	2
CCOc1ccc(N=C(/C(C(=O)C(=O)N2CCOCC2)=C(/O)c2ccccc2)c2ccccc2)cc1	0	5499	-11	16	6	-18
Cc1cnc(C(=O)OCC(=O)N(CC(C)C)C2CCS(=O)(=O)C2)cn1 (stereo not drawn)	3	8068	3	.	0	8
CCOC(=O)C1CCCN(Cc2cc(Br)c(OC)cc2OC)C1 (stereo not drawn)	0	22833*	0	13	-1	0
N#CC/C(N)=N/Nc1nc2ccccc2nc1Cc1ccccc1	2	2387	-50	17	31*	6
CCCCN1C2=C(C(=O)CCC2)C(c2ccc(Cl)c(Cl)c2)C2=C1c1ccccc1C2=O (stereo not drawn)	2	5076	-24	3	-7	60*
Cc1ccccc1NC(=O)/C(=C\c1cccs1)NC(=O)c1ccco1	-2	23554*	-2	16	-4	-4
CCN(CC(=O)Nc1ccc2c(c1)OCCO2)S(=O)(=O)c1ccc(C)cc1	-2	17435*	-4	-14	2	4
COc1ccc(NC(=O)C2CCN(c3nnnn3-c3ccccc3)CC2)cc1	0	3605	3	27	-2	1
CCOC(=O)c1ccc(N2C(=O)c3n[nH]c(-c4ccco4)c3C2c2ccc([N+](=O)[O-])cc2)cc1 (stereo not drawn)	-2	9305	-8	8	-6	-9
O=S(=O)(c1ccc(NC(=S)N/N=C/c2c3ccccc3cc3ccccc23)cc1)N1CCOCC1	33*	3214	2	-10	14	-4
C[C@H]1CN([C@@H](C)CO)C(=O)CCCn2nncc2CO[C@@H]1CN(C)C(=O)Nc1cccc2ccccc12	0	4000	1	.	-6	5
Cc1cc(C(=O)N2CCC3(CC2)OCCO3)cs1	?	21544*	-4	17	1	3
O=C(CN1C(=O)COc2ccccc21)N(Cc1ccccc1)Cc1ccccn1	?	22246*	4	6	0	-9
Cc1ccc(N=C2NC(=O)C(CO)(CO)S2)cc1	-1	3871	?	34	-18	9
Cc1cccc(CN2CCc3c([nH]c4ccccc34)C2)c1	2	4883	-2	10	-6	6
CN(C)C(CNC(=O)c1ccccc1C(F)(F)F)c1ccco1 (stereo not drawn)	-2	3150	-22	12	11	-18
O=C(Nc1cc(C(F)(F)F)ccc1N1CCOCC1)c1ccc2ccccc2n1	0	19909*	-2	1	-5	8

Assay outcomes deposited in PubChem by several laboratories.
